The subject of assay [1] is Wnt5a (protein binding on small-molecule microarray). The assay is described as follows: small molecules binding Wnt5a protein – biophysical, small-molecule microarray, 635/667 nm fluorescence, primary screen (AID 1142).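 Note: fluorescence read at 667 nm with signal to noise per printed feature.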 The following applies: 635 nm fluorescence, higher = more signal.
A short description of assay [2]: ATP-based viability of Huh7 replicon cells – cell-based, CellTiter-Glo luminescence, basal, 48 h, cytotoxicity control for HCV replication inhibitor project, primary screen (AID 1143).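 Note: Huh7 hepatoma cells carrying a hepatitis C replication reporter with no stimulus; test concentration not given here.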 The following applies: higher = more signal, called active from +8 up or from −8 down. A general note: In antiviral work, replicon cells carry a viral genome segment that copies itself.

Assay [3] is described as follows: Pseudomonas biofilm growth suppression – PAO1 strain, BacTiter-Glo luminescence, LB-PBS, primary screen (AID 1144). The following applies: P. aeruginosa PAO1 biofilm, 12 h, higher = more signal.
Assay [4] in a line: basal CRE-LacZ reporter activity in PC12 – cell-based, unstimulated, primary screen (AID 1145). The following applies: no forskolin, luminescence, 4.5 h, higher = more signal, called active from +8 up or from −8 down.
A short description of assay [5]: forskolin-driven CRE-LacZ activity in PC12 – cell-based, CRE-LacZ reporter, forskolin-stimulated, primary screen (AID 1146).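 Note: PC12 cells with 6xCRE LacZ reporter stimulated by forskolin 10 µM; beta-galactosidase reporter signal reflecting CREB driven transcription.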 The settings on record: luminescence, 4.5 h, higher = more signal, called active from +8 up or from −8 down.
The target in assay [6] is Streptavidin (Streptomyces avidinii) (UniProt P22629). The experiment in a line: compounds binding control protein streptavidin – biophysical, small-molecule microarray, 635/667 nm fluorescence, artefact control for SMM compound annotation, primary screen (AID 1147).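 Note: signal reflects streptavidin binding to arrayed compounds as a control protein.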 The settings on record: higher = more signal.
Assay [7] in a line: probe aInhba binding on compound microarray – biochemical, small-molecule microarray, 635/667 nm fluorescence, primary screen (AID 1148).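 Note: score merges 667nm spot fluorescence with signal-to-noise for antibody binding to printed compounds.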 The following applies: higher = more signal.
Assay [8] addresses Torsin-1A (Homo sapiens) (UniProt O14656). The experiment in a line: TOR1A wild-type binding on microarray – cell lysate, small-molecule microarray, lysate, 635/667 nm, primary screen (AID 1149). The following applies: COS7 hTOR1A-WT lysate, 635 nm fluorescence, higher = more signal.
The target is the same in assay [9]. The experiment in a line: torsin A mutant lysate binding on microarrays – cell lysate, small-molecule microarray, COS7 lysate, 635/667 nm fluorescence, primary screen (AID 1150).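 Note: score pools 667 nm emission and signal to noise measuring lysate protein binding.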 The following applies: COS7 hTOR1A mutant lysate, 635 nm fluorescence, higher = more signal.
Assay [10] concerns Sonic hedgehog protein (Shh). The experiment in a line: Sonic hedgehog microarray binding compounds – biochemical, small-molecule microarray, 635/667 nm fluorescence, primary screen (AID 1151).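 Note: Shh protein binding to compounds spotted on small-molecule microarray slides; score combines spot fluorescence intensity with signal-to-noise across triplicate slides.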 The settings on record: 635 nm fluorescence, higher = more signal.

The source made the active and inactive calls. Unless noted, the rule behind the calls is not given here.

Sequence of Torsin-1A (Homo sapiens) (O14656 whole entry, looked up): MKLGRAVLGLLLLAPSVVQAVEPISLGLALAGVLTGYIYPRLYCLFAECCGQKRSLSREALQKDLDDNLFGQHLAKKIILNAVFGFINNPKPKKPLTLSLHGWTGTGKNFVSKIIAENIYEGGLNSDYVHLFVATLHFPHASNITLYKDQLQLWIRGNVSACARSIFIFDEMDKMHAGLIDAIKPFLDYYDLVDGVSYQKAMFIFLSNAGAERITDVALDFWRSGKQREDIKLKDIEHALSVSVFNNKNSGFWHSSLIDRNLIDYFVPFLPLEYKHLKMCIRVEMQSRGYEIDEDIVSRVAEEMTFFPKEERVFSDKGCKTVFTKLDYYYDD
Sequence of Streptavidin (Streptomyces avidinii) (P22629 whole entry, looked up): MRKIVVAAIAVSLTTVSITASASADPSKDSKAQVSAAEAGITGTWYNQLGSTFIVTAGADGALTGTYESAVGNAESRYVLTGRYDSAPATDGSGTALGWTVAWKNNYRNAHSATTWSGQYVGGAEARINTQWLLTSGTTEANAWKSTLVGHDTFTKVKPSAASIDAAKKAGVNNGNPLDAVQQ

Take `CCCNC(=O)[C@@H]1c2ccccc2C(=O)N(Cc2ccccc2)[C@H]1c1ccc(CO)cc1`: the composite z-score was -0.0869 in [1]; 0.624 in assay [6]; -0.0405 in assay [7]; -0.468 with Torsin-1A (Homo sapiens) [8]; -0.221 in the assay with Torsin-1A (Homo sapiens) [9]; -0.461 in assay [10]. Moreover, the z-score in assay [2] is -1.98 (inactive); in assay [3], -0.112 (inactive); in [4], -0.179 (inactive); in assay [5] it was 0.0988 (inactive).

For the compound `[N-]=[N+]=NCc1ccccc1C[C@]1(C(=O)O)N=C(c2ccc(OCCCO)cc2)O[C@H]1c1ccccc1CN=[N+]=[N-]`, the composite z-score is -0.0602 in assay [1]; 1.66 in assay [6]; 0.0342 in assay [7]; 0.171 in the assay with Torsin-1A (Homo sapiens) [8]; 0.48 with Torsin-1A (Homo sapiens) [9]; -0.0214 in assay [10]. In addition, the z-score in [2] was -1.42 (inactive); in assay [3], -0.046 (inactive); in assay [4], 2.87 (inactive); in assay [5], 2.69 (inactive).

Regarding `CCOC(=O)C[C@H]1[C@H](OC(=O)c2ccccc2-c2ccccc2)[C@@H](NC(=O)Cc2ccc(OC)cc2)c2cc(OCCCO)ccc2N1C(=O)c1ccccc1`, the composite z-score is 0.222 in assay [1]; -0.105 in assay [6]; -0.287 in assay [7]; -0.259 with Torsin-1A (Homo sapiens) [8]; 0.405 with Torsin-1A (Homo sapiens) [9]; -0.127 in [10]. The z-score in [2] is -0.0369 (inactive); in [3] it was 0.817 (inactive); in assay [4], 4.57 (inactive); in assay [5], 2.83 (inactive).

For the compound `CC(=O)NCCCC[C@@H]1NC(=O)[C@H]2C[C@@H](C(=O)NCCCCCC[N+](C)(C)C)[C@@H](c3cccc(OCCO)c3)N2C1=O`, the composite z-score in assay [1] was 0.408; in [6], 0.927; in assay [7], -0.149; with Torsin-1A (Homo sapiens) [8], 1.07; with Torsin-1A (Homo sapiens) [9] it was 0.59; in assay [10], 2.26. Besides, the z-score in assay [2] is -2.49 (inactive); in assay [3], -1.01 (inactive); in assay [4], -0.801 (inactive); in [5] it was -0.812 (inactive).

Consider `CCOC(=O)C1=CCC(C(C)(C)C)N(S(=O)(=O)c2ccc(C)cc2)C1` (stereo not given), for which the composite z-score was 0.858 in [1]; 1.6 in [6]; -0.0933 in assay [7]; 0.881 in the assay with Torsin-1A (Homo sapiens) [8]; 1.67 with Torsin-1A (Homo sapiens) [9]; 0.722 in assay [10]. Moreover, the z-score in assay [2] was -4.52 (inactive); in [3], 1.19 (inactive); in assay [4] it was 0.883 (inactive); in [5] it was 0.639 (inactive).

With `COc1ccc(C#Cc2ccc3c(c2)[C@]2(C(=O)N3)[C@H](c3ccc(O)cc3)N3[C@H](c4ccccc4)[C@H](c4ccccc4)OC(=O)[C@H]3[C@@H]2C(=O)N2CCCCCCC2)cc1`, the composite z-score came out at 1.12 in assay [1]; 1.9 in [6]; 1.43 in [7]; 1.55 with Torsin-1A (Homo sapiens) [8]; 1.43 in the assay with Torsin-1A (Homo sapiens) [9]; 2.09 in assay [10]. Also, the z-score in assay [2] is -3.96 (inactive); in assay [3] it was -1.42 (inactive); in [4] it was 0.0653 (inactive); in assay [5], -0.648 (inactive).

As for `CCOC(=O)C[C@H]1[C@H](OC(=O)c2ccc(-c3ccccc3)cc2)[C@@H](NC(=O)c2ccc(-c3ccccc3)cc2)c2cc(OCCCO)ccc2N1C(=O)Cc1ccc(OC)cc1`, the composite z-score in [1] is 0.0386; in assay [6] it was 0.745; in [7] it was 0.0301; in the assay with Torsin-1A (Homo sapiens) [8] it was -0.205; in the assay with Torsin-1A (Homo sapiens) [9], 0.119; in assay [10], -0.195. The z-score is -0.477 (inactive) in assay [2], -0.402 (inactive) in [3], -0.448 (inactive) in [4] and -0.494 (inactive) in [5].

For `CCCCCCCCCCC(O)C1C=CC2C(=O)N(Cc3ccccc3)C(=O)C2N1n1cnnc1` (stereo not given), the composite z-score is 0.418 in assay [1]; 0.744 in assay [6]; 0.437 in assay [7]; 0.0668 in the assay with Torsin-1A (Homo sapiens) [8]; 0.567 in the assay with Torsin-1A (Homo sapiens) [9]; -0.778 in assay [10]. The z-score was -4.02 (inactive) in assay [2], -0.0968 (inactive) in [3], -0.0137 (inactive) in assay [4] and -0.728 (inactive) in assay [5].

On to `CO[C@H]1O[C@H](CO)[C@@H](OC(=O)Nc2ccc3c(c2)OCO3)[C@H](OC(=O)Nc2ccccc2)[C@H]1OC(=O)Nc1ccccc1`, for which the composite z-score in assay [1] was 0.446; in assay [6], 0.869; in assay [7] it was 0.0906; with Torsin-1A (Homo sapiens) [8] it was 0.487; with Torsin-1A (Homo sapiens) [9], 1.11; in assay [10], 1.43. Besides, the z-score in assay [2] is -5.46 (inactive); in [3], -0.785 (inactive); in assay [4], 1.16 (inactive); in assay [5] it was -2.23 (inactive).

For the compound `CCCC[C@H]1OB(O)C[C@H]2C1=C(C)C[C@H]1C(=O)N(Cc3ccccc3)C(=O)[C@H]12`, the composite z-score in [1] was 0.34; in assay [6], -0.0276; in assay [7], -0.122; with Torsin-1A (Homo sapiens) [8] it was 0.358; in the assay with Torsin-1A (Homo sapiens) [9], 0.528; in assay [10], 1.01. In addition, the z-score was 0.342 (inactive) in [2], 0.464 (inactive) in assay [3], -0.23 (inactive) in assay [4] and -0.155 (inactive) in assay [5].

Regarding `COCCCNC(=O)[C@@]1(CCC(=O)OC(C)(C)C)N=C(c2ccc(OCCCO)cc2)O[C@H]1c1ccccc1CN=[N+]=[N-]`, the composite z-score in [1] came out at 1.01; in assay [6], 1.01; in [7] it was 0.329; with Torsin-1A (Homo sapiens) [8], 1.23; in the assay with Torsin-1A (Homo sapiens) [9] it was 1.51; in assay [10], 0.103. Besides, the z-score in assay [2] was -0.0523 (inactive); in assay [3] it was 0.0993 (inactive); in assay [4], -0.538 (inactive); in assay [5], 0.286 (inactive).

For `COc1ccc([Si](C)(C)[C@@H]2[C@@H](CCn3cc([C@H](O)c4ccccc4)nn3)O[C@]3(C(=O)N(Cc4cccc(N5CCOC5=O)c4)c4ccccc43)[C@H]2C)cc1`, the composite z-score in assay [1] is -0.105; in assay [6] it was -0.469; in assay [7], -0.292; with Torsin-1A (Homo sapiens) [8], -0.568; in the assay with Torsin-1A (Homo sapiens) [9], -0.668; in assay [10], -0.98. Moreover, the z-score is -1.08 (inactive) in assay [2], -1.69 (inactive) in [3], 0.134 (inactive) in assay [4] and -1.36 (inactive) in assay [5].

Turning to `O=C1OCCC/C=C\[C@H]2OC34C=CCN(Cn5nnc6ccccc65)C(=O)[C@H]3N(CCCCCO)C(=O)[C@@H]4C12` (stereo not given in full), the composite z-score in [1] is -0.883; in [6] it was -1.21; in assay [7] it was -0.0762; with Torsin-1A (Homo sapiens) [8] it was -2.35; in the assay with Torsin-1A (Homo sapiens) [9] it was -0.736; in assay [10] it was 0.436. Also, the z-score in assay [2] was -0.19 (inactive); in assay [3], -0.477 (inactive); in assay [4], -0.35 (inactive); in assay [5], -0.26 (inactive).

`[N-]=[N+]=Nc1ccccc1[C@H]1OC(c2ccc(OCCCO)cc2)=N[C@@]1(CCS(=O)(=O)c1ccccc1)C(=O)O`: the composite z-score was 0.296 in assay [1]; 0.433 in assay [6]; 0.0516 in assay [7]; -0.363 with Torsin-1A (Homo sapiens) [8]; 1.13 with Torsin-1A (Homo sapiens) [9]; -0.721 in [10]. Further, the z-score was -1.06 (inactive) in assay [2], 0.713 (inactive) in assay [3], 1.29 (inactive) in assay [4] and -0.197 (inactive) in assay [5].

For the origin of these results see PubChem BioAssay.
